# Bioassay records: PubChem, National Center for Advancing Translational Sciences (NCATS)
# JMJD2A Tudor inh – qHTS Assay for Inhibitors of JMJD2A-Tudor Domain; AID 504339, 2011; AlphaScreen JMJD2A-Tudor / H3K4me3 peptide binding; 4.4% of 390,000 active; Potency, µM (top dose mostly 114 µM), for inactives: at the top dose activity change, negative = inhibition, hits mostly inhibitors; further: on the % scale 0 is the no-effect control and ±100 the full control effect; nearly all actives have a fitted effect of over 50% in size
# G9a inh – qHTS Assay for Inhibitors of Histone Lysine Methyltransferase G9a | 8.8% of 350,000 active | Histone-lysine N-methyltransferase EHMT2 (Homo sapiens), Q96KQ7 | G9a H3K9 monomethylation, AlphaScreen, 2 h | Potency, µM (series often up to 102 µM), for the others: at the top dose activity, negative = inhibition, usual class: inhibitors; further: on the % scale 0 is the no-effect control and ±100 the full control effect; nearly all actives have a fitted effect of over 75% in size
# Target sequence (Q96KQ7 913-1193 limits assumed): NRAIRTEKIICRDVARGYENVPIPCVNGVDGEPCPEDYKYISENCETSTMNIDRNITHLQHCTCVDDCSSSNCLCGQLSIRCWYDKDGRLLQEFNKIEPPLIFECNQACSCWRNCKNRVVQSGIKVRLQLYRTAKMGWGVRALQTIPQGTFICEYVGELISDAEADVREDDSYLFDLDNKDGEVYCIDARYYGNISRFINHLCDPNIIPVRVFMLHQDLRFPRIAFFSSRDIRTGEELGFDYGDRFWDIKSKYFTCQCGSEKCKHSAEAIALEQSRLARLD
#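 Step 1: enzyme (final 20 nM) with compound, 15 min RT. Step 2: substrate peptide 500 nM and SAM 20 uM, 2 h RT. Step 3: anti-H3K9me1 antibody and AlphaScreen beads, 10 min, then plate read.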
# L3MBTL1 block – qHTS Assay for the Inhibitors of L3MBTL1; AlphaScreen L3MBTL1–H3K9me1 peptide binding; Potency, µM (top dose mostly 57.1 µM), inactives show top-dose activity, negative = inhibition, most hits filed as inhibitors; 0.66% of 230,000 active; AID 485360, 2010; further: on the % scale 0 is the no-effect control and ±100 the full control effect; nearly all actives have a fitted effect of over 60% in size
#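 AlphaScreen proximity signal between nickel-chelate acceptor and streptavidin donor beads (final 10 ug/mL) reports binding of 50 nM L3MBTL1 to 75 nM biotin-H3 K9me1 peptide; complex incubated with compounds 30 min at room temperature; cefsulodin titration as control.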
# HP1b chromo inh – HTS for Inhibitors of HP1-beta Chromodomain Interactions with Methylated Histone Tails; Chromobox protein homolog 1 (Homo sapiens), P83916; AlphaScreen HP1-beta / biotin-H3K9me3 peptide binding; Potency, µM (top dose mostly 114 µM), without a hit: at the highest dose activity change, negative = inhibition, hits mostly inhibitors; 0.56% of 390,000 active; AID 540317, 2011; further: nearly all actives have a fitted effect of over 70% in size
# Target sequence (P83916 whole entry, looked up): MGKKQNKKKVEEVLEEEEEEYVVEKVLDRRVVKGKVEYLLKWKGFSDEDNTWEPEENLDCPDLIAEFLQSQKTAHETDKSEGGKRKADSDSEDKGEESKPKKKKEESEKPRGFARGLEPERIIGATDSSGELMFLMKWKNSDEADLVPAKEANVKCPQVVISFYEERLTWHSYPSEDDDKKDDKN
#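 HP1-beta protein (50 nM final) preincubated 30 min at room temperature with biotinylated H3(1-18)K9me3 peptide (50 nM) in PBS pH 7.4, 0.01% Tween-20, then compound added for 30 min. AlphaScreen streptavidin donor/nickel chelate acceptor beads (10 ug/mL final), 30 min dark, luminescence read.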
# BAZ2B inh – qHTS Assay for Inhibitors of BAZ2B. Bromodomain adjacent to zinc finger domain protein 2B (Homo sapiens), Q9UIF8. AlphaScreen BAZ2B-H3K14Ac peptide displacement. Potency, µM (series often up to 114 µM), inactives show at the highest dose activity change, negative = inhibition, usual class: inhibitors. 4.4% of 360,000 active; further: on the % scale 0 is the no-effect control and ±100 the full control effect; nearly all actives have a fitted effect of over 60% in size
#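 Multi-concentration screen (max 110 uM) measuring displacement of acetylated histone H3 peptide from BAZ2B by AlphaScreen, using 50 nM protein, 50 nM peptide and 10 ug/mL streptavidin donor plus Ni-chelate acceptor beads.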
# Sfp inh – qHTS Assay for Inhibitors of Bacillus subtilis Sfp phosphopantetheinyl transferase (PPTase); 3.5% of 310,000 active; 4'-phosphopantetheinyl transferase ffp (Bacillus subtilis), Q9F4F7; Biochemical Sfp PPTase activity, qHTS; Potency, µM, inactives show largest response in the series, negative = inhibition, hits mostly inhibitors;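 further: the enzyme is Sfp with the accession as filed and its product quenches rhodamine fluorescence; 0% = enzyme reaction without inhibitor and -100% = no enzyme wells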
#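 Compounds were incubated with enzyme (final 15 nM) for 15 min at room temperature before substrate addition started the reaction. Fluorescence at 525 nm excitation, 598 nm emission was recorded immediately and after 30 minutes.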
# * marks the source's active call; other numbers are inactive results; ? = inconclusive; / = no result shown; [ ] = remark or other dose. Rows were chosen to be rich in hits. Some 12% of all compounds tested hit in one or more screens of this group. The call rests on the fitted dose curve; in most records, active means well fitted curve in the direction sought with a large enough effect; inconclusive means small, poorly fitted or top-dose-only effect, or another doubt; inactive means no such curve, though single readings can be large; an effect the other way counts as inactive or inconclusive. Potency means the concentration at half of the fitted maximal effect.
SMILES,JMJD2A Tudor inh,G9a inh,L3MBTL1 block,HP1b chromo inh,BAZ2B inh,Sfp inh
CC1CCC2C(=O)N3C(CCC(C)[C@H]3c3ccccc3Br)C(=O)N2C1c1ccccc1Br (stereo partly drawn),/,/,/,/,/,-3%
COc1ccc(/C=C/C(=O)NCC(=O)N2CCC(N(C)CCN3CCOCC3)CC2)cc1OC,?,7.9µM*,/,?,50µM*,-7%
Cc1cc(-n2c(C)cc(C(=O)COc3ccc(Cl)cc3C(N)=O)c2C)no1,-13%,/,-2%,28%,/,/
CCOC(=O)[C@@H]1[C@H]2COc3cc(OC)ccc3[C@H]2N2C(=O)N(c3ccc(C(F)(F)F)cc3)C(=O)[C@@]12C,?,-3%,-2%,6%,-6%,9%
CC(Sc1ccc(Cl)cc1)C(=O)NCC(c1ccco1)N1CCCCC1 (stereo not drawn),-13%,-5%,-2%,10%,3%,/
Cc1ccc(Oc2nc(CN3CCOCC3)nc3sc4c(c23)CCC(C)C4)cc1 (stereo not drawn),?,79µM*,-5%,-5%,?,?
COc1ccccc1C(=O)Nc1cccc(C(=O)OCc2cc(=O)n3c4c(sc3n2)CCCC4)c1,-14%,5%[59 µM],/,18%,-7%,/
O=C(Nc1ccccc1F)N1CCC(NC(=O)C23CC4CC(CC(C4)C2)C3)CC1,-13%,1%,/,-13%,-4%,16%
CC1C[N+](=C2C=C(N3CCOCC3)CC(C)(C)C2)CC(C)O1 (stereo not drawn),?,-7%[12.7 µM],/,25µM*,-38%,?
Cc1c2cnn(-c3ccccc3)c(=O)c2c(C)n1C(C)C(=O)Nc1ccccc1C(F)(F)F (stereo not drawn),-20%,-19%[59 µM],/,24%,-31%,/
O=C(c1cc(C2CC2)nn1-c1ccccc1)N1CCN(c2ccc(O)cc2)CC1,32µM*,2.8µM*,-17%,71µM*,?,/
CCOc1ccccc1NC(=O)CSc1nnc(-c2ccccn2)n1Cc1ccco1,?,-51%,18%,15%,?,-22%
COc1ccc(C2NC(=O)c3ccccc3N2)cc1COc1ccc(NC(C)=O)cc1 (stereo not drawn),-13%,/,/,/,/,/
Cc1ccc(Cl)cc1Nc1nc2ccccc2c2nncn12,7%,16%[59 µM],/,51%,2%,/
CCOc1cc(Br)cc(/C=N/NC(=O)c2cccnc2)c1O,40µM*,21%[59 µM],?,59%,28µM*,26%
O=[N+]([O-])c1ccc(Nc2ccccc2O)c2nonc12,50µM*,?,?,?,?,0%
CCN(CC)S(=O)(=O)c1cccc(C(=O)OCC(=O)N2CC(=O)Nc3ccccc32)c1,-21%,20µM*,-2%,1%,-19%,6%
COc1cc(NC(=O)CN2C(=O)C(=O)N(C3CCCC3)C2=O)cc(OC)c1,-7%,-13%[2.33 µM],-4%,22%,0%,/
COCc1[nH]c(=S)c(C#N)cc1C(=O)OC,22µM*,-137%[59 µM],-5%,?,-8%,8.9µM*
C=C1CCN(C(CC(C)C)C(=O)NN2CCOCC2)S(=O)(=O)c2ccccc21 (stereo not drawn),5%,/,/,19%,/,0%
Cc1c(/C(O)=C2/C(=O)C(=O)N(CCN3CCOCC3)C2c2ccccn2)cnn1-c1ccccc1 (stereo not drawn),50µM*,7.9µM*,-14%,37%,25µM*,?
COc1ccc(-c2nc3cnc(N4CCNCC4)nc3n(Cc3cccs3)c2=O)cc1,/,-7%[0.501 µM],/,/,/,?
CCCc1nc2c(C)ccc(C)c2c(N)c1CC,2.8µM*,?,-6%,?,-28%,-5%
CCOC(=O)c1c(CSc2ccccc2)n(C)c2cc(Br)c(OCC(O)CNC(CO)(CO)CO)cc12 (stereo not drawn),?,40µM*,-3%,56µM*,?,?
C#CCOCCOCCOCCNc1nc(N2CCN(C(=O)[C@H](CCCCN)n3cc([C@@H](N)[C@H](C)CC)nn3)CC2)nc(N2CCN(C(=O)[C@H](CCCCN)n3cc([C@@H](N)CC(N)=O)nn3)CC2)n1,-26%,/,2%,78%,/,/
SMILES,JMJD2A Tudor inh,G9a inh,L3MBTL1 block,HP1b chromo inh,BAZ2B inh,Sfp inh
Cc1cc(C)c(-c2csc(NC(=O)C3=NN(c4ccccc4)C(=O)CC3)n2)c(C)c1,-26%,28µM*,-20%,39%,-6%,-7%
c1ccc(COc2cccc(CN3CCCCC3)c2)cc1,25µM*,35µM*,0%,?,?,-7%
Cc1cccc(-n2ccnc2SCC(=O)Nc2cccc3ccccc23)c1,32µM*,13µM*,/,?,16µM*,/
O=C(NCc1ccc2c(c1)OCO2)c1ccc(C2SCC(=O)N2Cc2ccco2)cc1 (stereo not drawn),?,2%[12.7 µM],?,11%,-36%,35µM*
OC(CN1CCCC(C(F)(F)F)C1)c1ccccc1 (stereo not drawn),-8%,2%,/,-2%,2%,5%
Nc1c(-c2cccc([N+](=O)[O-])c2)nc2ccccn12,-35%,79µM*,-8%,-12%,?,-17%
CCCC(=O)NC(c1ccc(OC)cc1)c1ccc2cccnc2c1O (stereo not drawn),79µM*,/,?,8%,20µM*,1%
CCCCC(=O)NC(c1ccccc1OC)c1ccc2cccnc2c1O (stereo not drawn),-19%[11.4 µM],8%,/,51%,?,16%
COc1ccc(-c2nc3ccc(NC(=O)COC(C)=O)cc3c(=O)n2Cc2ccccc2)cc1COc1ccc(NC(C)=O)cc1,79µM*,/,/,-3%,/,/
CC(=O)C(C(C)=O)C(NC(=O)c1cccnc1)(C(F)(F)F)C(F)(F)F,3.5µM*,-16%[59 µM],-6%,20%,-24%,8%
COc1ccc(CN(C)CC(=O)NC(C)c2ccccc2)c(OC)c1 (stereo not drawn),1.8µM*,?,/,?,56µM*,-21%
CCC(=O)N1CCc2cc(S(=O)(=O)NC(C(=O)NCCc3cccc(C)c3)C(C)C)ccc21 (stereo not drawn),-3%,-3%[59 µM],/,32%,/,/
C=CCn1c(=O)n(C2OC(CO)C(O)C2O)c2nc(N)[nH]c(=O)c21 (stereo not drawn),/,-25%[12.7 µM],/,/,/,12%
